Reference: PubChem BioAssay (EPA / NIEHS)
Several values for one entry are separate records, joined by “and”; a condition that tells them apart may be missing. Identical values can stand only once. Results filed as inconclusive are left out. Some structures have more than one record in an assay (separate samples or runs), and their calls can disagree. Activity calls are given as the source filed them. Rule for the calls, unless noted: active = hit-call score of the fitted dose curve at least 0.9, where 1 is the maximum; inactive = score below 0.9.

Legend:
[1] = read-out: Macrophage colony-stimulating factor (MCSF), CSF1 (gene 1435); assay: BSK_LPS_MCSF: BioMAP Diversity Plus: LPS Assay for Macrophage colony-stimulating factor (MCSF) Biomarker Activity (AID 2283083); details: primary human HUVEC with PBMC; actives raise or lower the signal
Summary of the method: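 Compound is added to a human vascular primary co-culture of umbilical vein endothelium and blood mononuclear cells. After 24 h, M-CSF is quantified by ELISA. Signal changes are fitted in both directions against DMSO.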

[2] = read-out: Tissue Factor, F3 (gene 2152); assay: BSK_LPS_TissueFactor: BioMAP Diversity Plus: LPS Assay for Tissue Factor Biomarker Activity (AID 2283084); details: primary human HUVEC with PBMC; actives raise or lower the signal
Summary of the method: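 In this co-culture system of umbilical vein endothelium with PBMC, stimulated with LPS, cell-surface CD142 is detected by ELISA at 24 h. Endpoint values derive from bidirectional fitting, DMSO serving as baseline.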

[3] = read-out: Tumor necrosis factor (Homo sapiens) (UniProt P01375); assay: BSK_LPS_TNFa: BioMAP Diversity Plus: LPS Assay for Tumour Necrosis Factor alpha (TNFa) Biomarker Activity (AID 2283085); details: primary human HUVEC with PBMC; actives raise or lower the signal;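 for AC50: TNFa protein level quantified by ELISA in the co-culture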
Summary of the method: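 Cells (umbilical vein endothelium plus peripheral blood mononuclear cells) were dosed with chemical, incubated 24 h, then TNFa was quantified by ELISA; values derive from bidirectional fitting with DMSO as baseline.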

[4] = read-out: Vascular cell adhesion molecule 1 (VCAM1), VCAM1 (gene 7412); assay: BSK_LPS_VCAM1: BioMAP Diversity Plus: LPS Assay for Vascular cell adhesion molecule 1 (VCAM1) Biomarker Activity (AID 2283086); details: primary human HUVEC with PBMC; actives raise or lower the signal
Summary of the method: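 Cells are dosed in an LPS-stimulated endothelial/mononuclear co-culture and, after 24 h, VCAM-1 is quantified by ELISA. Activity in either direction is fitted relative to the DMSO negative control.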

CD38, CD38 (gene 952) = assay: BSK_SAg_CD38: BioMAP Diversity Plus: SAg Assay for CD38 Biomarker Activity (AID 2283087); details: primary human HUVEC with PBMC; actives raise or lower the signal
Summary of the method: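 CD38 quantified by ELISA (fluorescence) in a superantigen-activated endothelial cell–PBMC co-culture at 24 h post-dose. Activity fitted in both directions relative to DMSO; parallel SRB and Alamar Blue cytotoxicity read-outs.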

CD40, CD40 (gene 958) = assay: BSK_SAg_CD40: BioMAP Diversity Plus: SAg Assay for CD40 Biomarker Activity (AID 2283088); details: primary human HUVEC with PBMC; actives raise or lower the signal
Summary of the method: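 Fluorescence ELISA read-out of CD40 from umbilical vein endothelium plus peripheral blood mononuclear cells, sampled 24 h after dosing. Values come from bidirectional curve fitting with DMSO as baseline.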

CD69, CD69 (gene 969) = assay: BSK_SAg_CD69: BioMAP Diversity Plus: SAg Assay for CD69 Biomarker Activity (AID 2283089); details: primary human HUVEC with PBMC; actives raise or lower the signal;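 for AC50: cell surface CD69 protein quantified by ELISA with fluorescence detection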
Summary of the method: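 ELISA, fluorescence read-out: CD69 on human umbilical vein endothelial cell + PBMC co-culture, 24 h post-dosing. Gain or loss of signal fitted bidirectionally against DMSO baseline.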

[5] = read-out: Monocyte Chemoattractant Protein-1 (MCP1), CCL2 (gene 6347); assay: BSK_SAg_MCP1: BioMAP Diversity Plus: SAg Assay for Monocyte Chemoattractant Protein-1 (MCP1) Biomarker Activity (AID 2283090); details: primary human HUVEC with PBMC; actives raise or lower the signal
Summary of the method: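 Values derive from bidirectional fitting of ELISA-measured MCP1 against DMSO controls. Readings were taken 24 h after dosing human vascular endothelial cells co-cultured with peripheral blood mononuclear cells under superantigen stimulation.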

[6] = read-out: E-selectin (Homo sapiens) (UniProt P16581); assay: BSK_SAg_Eselectin: BioMAP Diversity Plus: SAg Assay for Eselectin Biomarker Activity (AID 2283091); details: primary human HUVEC with PBMC; actives raise or lower the signal
Summary of the method: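 Primary human endothelial cells and peripheral blood mononuclear cells were co-cultured and exposed to chemical for 24 hours. E-selectin levels were then quantified by ELISA, with bidirectional curve fitting normalised to DMSO controls.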

[7] = read-out: Monokine induced gamma interferon (MIG), CXCL9 (gene 4283); assay: BSK_SAg_MIG: BioMAP Diversity Plus: SAg Assay for Monokine induced gamma interferon (MIG) Biomarker Activity (AID 2283092); details: primary human HUVEC with PBMC; actives raise or lower the signal
Summary of the method: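 ELISA readout of MIG/CXCL9; primary human umbilical vein endothelial cells co-cultured with peripheral blood mononuclear cells; 24 h post-dose; gain/loss fit vs DMSO baseline.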

[8] = BSK_SAg_PBMCCytotoxicity: PBMC Cytotoxicity Assessment in the BioMAP Diversity Plus: SAg Assay (AID 2283093); details: primary human HUVEC with PBMC;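 note: PBMC viability measured as Alamar Blue reduction fluorescence at 546/580 nm; fitted both ways against DMSO so a hit may be loss or gain of signal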;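 for AC50: PBMC superantigen activated with SEB plus TSST-1 one hour after compound addition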
Summary of the method: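 Alamar Blue reduction (6 h, 546/580 nm) reports PBMC cytotoxicity after 90 h superantigen activation (SEB, TSST-1; 20 ng/mL final each) with 1 h compound pre-treatment. Gain or loss of signal fitted versus DMSO.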

[9] = read-out: Interleukin-8 (IL8), CXCL8 (gene 3576); assay: BSK_SAg_IL8: BioMAP Diversity Plus: SAg Assay for Interleukin-8 (IL8) Biomarker Activity (AID 2283094); details: primary human HUVEC with PBMC; actives raise or lower the signal
Summary of the method: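 Chemicals were dosed onto a human endothelial–PBMC co-culture, and IL-8 was quantified by ELISA after 24 h. Both increases and decreases were fitted relative to DMSO.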

[10] = BSK_SAg_Proliferation: Cell Proliferation Assessment in the BioMAP Diversity Plus: SAg Assay (AID 2283095); details: primary human HUVEC with PBMC;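 note: relative cell number as total protein by SRB absorbance in sub-confluent culture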
Summary of the method: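 Absorbance of sulforhodamine B at 560 nm reports total protein in a human vascular endothelial/PBMC co-culture after 96 h chemical exposure. Gain or loss of signal is fitted in both directions against DMSO.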

[11] = BSK_SAg_SRB: Viability Assessment in the BioMAP Diversity Plus: SAg Assay (AID 2283096); details: primary human HUVEC with PBMC;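 note: cells read one day after compound addition; hits may be either gain or loss of signal compared with DMSO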
Summary of the method: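 This overt-cytotoxicity endpoint quantifies protein in human endothelial/PBMC co-cultures at 24 h using SRB absorbance (560 nm) after trichloroacetic acid fixation. Values reflect signal change from the DMSO negative control, fitted bidirectionally.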

[12] = target: human CYP2D6, CYP2D6 (gene 1565) (UniProt P10635); assay: NVS_ADME_hCYP2D6: NovaScreen (NVS) CYP450-related Enzyme Activity (ADME) Assay for human CYP2D6 (AID 2283107; active = hit-call score of the fitted dose curve at least 0.9, where 1 is the maximum)
Sequence of human CYP2D6, CYP2D6 (gene 1565) (P10635 whole entry, looked up): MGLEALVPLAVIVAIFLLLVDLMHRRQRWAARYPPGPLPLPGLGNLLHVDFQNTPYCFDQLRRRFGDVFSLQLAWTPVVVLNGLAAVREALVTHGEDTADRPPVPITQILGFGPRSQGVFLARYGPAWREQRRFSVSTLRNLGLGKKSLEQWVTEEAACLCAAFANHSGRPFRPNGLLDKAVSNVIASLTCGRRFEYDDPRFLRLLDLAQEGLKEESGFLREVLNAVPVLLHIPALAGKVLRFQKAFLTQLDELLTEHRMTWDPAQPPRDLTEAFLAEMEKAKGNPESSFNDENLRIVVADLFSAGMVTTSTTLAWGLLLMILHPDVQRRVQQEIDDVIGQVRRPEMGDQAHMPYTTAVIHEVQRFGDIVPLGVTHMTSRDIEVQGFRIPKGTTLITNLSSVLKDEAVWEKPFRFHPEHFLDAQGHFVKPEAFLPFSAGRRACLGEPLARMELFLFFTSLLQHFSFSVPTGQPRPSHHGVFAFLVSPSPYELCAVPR
Summary of the method: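 Compounds were first tested in duplicate at 10 uM against recombinant enzyme produced in insect cells, with substrate turnover measured by fluorescence after 1 hour. Decreased signal, referenced to acetonitrile vehicle, was taken as reduced enzyme activity. Active chemicals went on to concentration-response testing.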

[13] = target: human CYP19A1, CYP19A1 (gene 1588) (UniProt P11511); assay: NVS_ADME_hCYP19A1: NovaScreen (NVS) CYP450-related Enzyme Activity (ADME) Assay for human CYP19A1 (AID 2283098; active = hit-call score of the fitted dose curve at least 0.9, where 1 is the maximum)
Sequence of human CYP19A1, CYP19A1 (gene 1588) (P11511 whole entry, looked up): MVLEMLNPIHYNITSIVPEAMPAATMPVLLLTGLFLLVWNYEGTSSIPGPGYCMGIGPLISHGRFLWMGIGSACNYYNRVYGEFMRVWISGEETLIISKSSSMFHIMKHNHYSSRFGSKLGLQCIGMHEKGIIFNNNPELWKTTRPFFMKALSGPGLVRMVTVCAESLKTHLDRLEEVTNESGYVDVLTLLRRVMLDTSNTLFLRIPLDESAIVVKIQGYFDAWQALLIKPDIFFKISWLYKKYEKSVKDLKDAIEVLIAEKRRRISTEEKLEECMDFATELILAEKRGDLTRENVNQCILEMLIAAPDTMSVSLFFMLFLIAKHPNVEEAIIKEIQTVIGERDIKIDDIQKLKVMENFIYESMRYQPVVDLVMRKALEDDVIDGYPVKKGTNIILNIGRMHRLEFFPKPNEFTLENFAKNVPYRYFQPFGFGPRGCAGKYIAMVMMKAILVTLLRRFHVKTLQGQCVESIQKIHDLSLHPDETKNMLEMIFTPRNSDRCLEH
Summary of the method: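 Compounds were first screened at 10 uM in duplicate against purified enzyme, with a fluorogenic substrate and fluorescence intensity detection after 0.5 h. Inhibition appears as reduced signal against acetonitrile control.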

Measured: AC50

Sequence of E-selectin (Homo sapiens) (P16581 whole entry, looked up): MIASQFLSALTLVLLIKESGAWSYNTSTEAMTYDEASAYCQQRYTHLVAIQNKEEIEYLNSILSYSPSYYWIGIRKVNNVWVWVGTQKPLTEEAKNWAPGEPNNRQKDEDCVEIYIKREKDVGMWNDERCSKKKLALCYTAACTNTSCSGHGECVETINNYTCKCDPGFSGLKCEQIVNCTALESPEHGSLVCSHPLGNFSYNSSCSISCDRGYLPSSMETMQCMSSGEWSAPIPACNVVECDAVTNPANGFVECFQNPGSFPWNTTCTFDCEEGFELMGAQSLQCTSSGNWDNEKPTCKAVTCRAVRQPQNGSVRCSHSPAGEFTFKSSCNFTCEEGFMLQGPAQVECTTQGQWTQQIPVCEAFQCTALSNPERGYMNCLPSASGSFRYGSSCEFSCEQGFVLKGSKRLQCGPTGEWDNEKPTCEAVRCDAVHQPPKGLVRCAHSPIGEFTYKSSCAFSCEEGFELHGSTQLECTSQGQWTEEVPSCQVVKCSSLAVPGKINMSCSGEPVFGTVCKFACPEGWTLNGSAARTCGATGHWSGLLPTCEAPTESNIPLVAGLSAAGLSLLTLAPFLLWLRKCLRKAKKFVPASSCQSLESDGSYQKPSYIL
Sequence of Tumor necrosis factor (Homo sapiens) (P01375 whole entry, looked up): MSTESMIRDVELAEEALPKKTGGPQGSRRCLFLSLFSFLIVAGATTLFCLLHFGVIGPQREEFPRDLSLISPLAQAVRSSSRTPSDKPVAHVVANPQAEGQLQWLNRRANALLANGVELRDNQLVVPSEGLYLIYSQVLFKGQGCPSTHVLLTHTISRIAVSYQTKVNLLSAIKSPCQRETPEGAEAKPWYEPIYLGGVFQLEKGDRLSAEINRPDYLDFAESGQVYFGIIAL

OCC(F)(F)C(F)(F)C(F)(F)C(F)(F)C(F)(F)C(F)(F)C(F)(F)C(F)(F)C(F)(F)C(F)(F)C(F)(F)F
inactive: [1] | [2] | [3] | [4] | CD38, CD38 (gene 952) | CD40, CD40 (gene 958) | CD69, CD69 (gene 969) | [5] | [6] | [7] | [9] | [11]
active: [1] 0.417 µM | [3] 1.01 µM | CD38, CD38 (gene 952) 0.00623 µM | [8] 115 nM and 64.1 nM | [10] 476 nM and 63.9 nM

Oc1ccc(Cc2ccccc2O)cc1
inactive: [1] | [2] | [3] | [4] | CD38, CD38 (gene 952) | CD40, CD40 (gene 958) | CD69, CD69 (gene 969) | [5] | [6] | [7] | [8] | [9] | [10] | [11]

O=C(CC(=O)C(F)(F)C(F)(F)C(F)(F)F)c1cccs1
active: [1] 30 µM | [2] 10.4 µM | [3] 15.2 µM | [4] 45.7 µM and 46.4 µM | CD38, CD38 (gene 952) 23.1 µM and 28.6 µM | CD40, CD40 (gene 958) 17 µM and 16.2 µM | CD69, CD69 (gene 969) 17.6 µM and 30 µM | [5] 37.4 µM and 41.6 µM | [6] 30 µM and 43.1 µM | [7] 48.3 µM and 53.4 µM | [8] 44.8 µM and 43.6 µM | [9] 3.52 µM and 10.7 µM | [10] 13.5 µM and 13.3 µM | [11] 29.9 µM and 48.5 µM
inactive: [1] | [2] | [3]

Cc1[nH]nc2c1N=C(c1ccccc1Cl)c1cc([N+](=O)[O-])ccc1N2
inactive: [8]
active: [1] 3.38 µM | [2] 4.61 µM | [3] 4.86 µM | [4] 3.99 µM | CD38, CD38 (gene 952) 5.77 µM | CD40, CD40 (gene 958) 4.7 µM | CD69, CD69 (gene 969) 3.81 µM | [5] 3.44 µM | [6] 4.48 µM | [7] 8.28 µM | [9] 0.893 µM | [10] 1.94 µM | [11] 2.15 µM

O=C(O)CCC(F)(F)C(F)(F)C(F)(F)C(F)(F)C(F)(F)C(F)(F)F
inactive: [1] | [2] | [3] | [4] | CD38, CD38 (gene 952) | CD40, CD40 (gene 958) | CD69, CD69 (gene 969) | [5] | [6] | [7] | [8] | [9] | [10] | [11]

c1cc[nH]c1
inactive: [12]

CCCCc1oc2ccccc2c1C(=O)c1cc(I)c(OCCN(CC)CC)c(I)c1
active: [1] 10.8 µM | [2] 25.2 µM | [3] 23.5 µM | [4] 24.3 µM | CD38, CD38 (gene 952) 12.4 µM | CD40, CD40 (gene 958) 10.5 µM | CD69, CD69 (gene 969) 11.4 µM | [5] 20.5 µM | [6] 22.7 µM | [7] 22.9 µM | [8] 8.86 µM | [9] 15.1 µM | [10] 4.1 µM | [11] 13.4 µM

COc1cccc(O)c1
inactive: [1] | [2] | [3] | [4] | CD38, CD38 (gene 952) | CD40, CD40 (gene 958) | CD69, CD69 (gene 969) | [5] | [6] | [7] | [8] | [9] | [10] | [11]

CCCCCCc1ccc(N)cc1
inactive: [13]

O=C(CCCN1CCC(O)(c2ccc(Cl)cc2)CC1)c1ccc(F)cc1
active: [2] 20 µM | [10] 27 µM | [11] 19 µM
inactive: [1] | [3] | [4] | CD38, CD38 (gene 952) | CD40, CD40 (gene 958) | CD69, CD69 (gene 969) | [5] | [6] | [7] | [8] | [9]

CN(CCO)S(=O)(=O)C(F)(F)C(F)(F)C(F)(F)C(F)(F)C(F)(F)C(F)(F)C(F)(F)C(F)(F)F
inactive: [1] | [2] | [3] | [4] | CD38, CD38 (gene 952) | CD40, CD40 (gene 958) | CD69, CD69 (gene 969) | [5] | [6] | [7] | [8] | [9] | [10] | [11]

CCCCCc1ccc(O)cc1
active: [1] 27.2 µM | [2] 29 µM | [3] 31.4 µM | [4] 32.4 µM | CD38, CD38 (gene 952) 33.6 µM | CD40, CD40 (gene 958) 29.6 µM | CD69, CD69 (gene 969) 30.9 µM | [5] 27.5 µM | [6] 26.8 µM | [7] 36.7 µM | [8] 13.5 µM | [9] 30.6 µM | [10] 15.3 µM | [11] 25.9 µM

CC(=O)Nc1ccc(O)cc1
inactive: [1] | [2] | [3] | [4] | CD38, CD38 (gene 952) | CD40, CD40 (gene 958) | CD69, CD69 (gene 969) | [5] | [7] | [8] | [9] | [10] | [11]

C=COC(=O)C(C)(C)CCCCCC
active: [1] 32.4 µM | [2] 32.5 µM | [3] 0.371 µM | [4] 31.1 µM | CD40, CD40 (gene 958) 4.12 µM | CD69, CD69 (gene 969) 20 µM | [5] 31.1 µM | [6] 32.2 µM | [8] 36.8 µM | [10] 30.7 µM | [11] 36.1 µM
inactive: CD38, CD38 (gene 952) | [7] | [9]

CCC(C)c1ccccc1O (configuration not stated)
inactive: [1] | [2] | [3] | [4] | CD38, CD38 (gene 952) | CD40, CD40 (gene 958) | CD69, CD69 (gene 969) | [5] | [6] | [7] | [8] | [9] | [10] | [11]

O=C(O)CCC(F)(F)C(F)(F)C(F)(F)C(F)(F)C(F)(F)F
inactive: [1] | [2] | [3] | [4] | CD38, CD38 (gene 952) | CD40, CD40 (gene 958) | CD69, CD69 (gene 969) | [5] | [6] | [7] | [8] | [9] | [10] | [11]

Cc1ccc(N=Nc2c(O)ccc3ccccc23)c(C)c1
inactive: [1] | [3] | [4] | CD38, CD38 (gene 952) | CD40, CD40 (gene 958) | CD69, CD69 (gene 969) | [5] | [6] | [7] | [9] | [11]
active: [2] 7.3 µM | [8] 4.15 µM | [10] 4.79 µM
